This excerpt belongs to a sample that is enriched for hits.
Imprint erasure – qHTS Assay for Compounds that Induce Erasure of Genomic Imprints | mouse ES Peg3-LacZ reporter, beta-gal luminescence, 40 h | Potency, µM (series often up to 60.7 µM), inactives show top-dose activity change, positive = activation, hits mostly activators | 110,000 compounds, 0.02% hits | AID 1948, 2009
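Each well holds 300 Peg3LacZ-Neo (maternal) female ES cells incubated 40 h at 37C, 5% CO2. LacZ is measured by BetaGlo luminescence, with AC50 and maximum efficacy derived from dose-response curves.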
TSHR ag – qHTS Assay for Agonists of the Thyroid Stimulating Hormone Receptor | Potency, µM (series often up to 57.1 µM), inactives show at the top dose activation, most hits filed as activators | Thyrotropin receptor (Homo sapiens), P16473 | HEK293-CNG-TSHR cells (CNG channel as cAMP sensor), membrane potential dye, cAMP | 73,000 compounds, 0.48% hits | AID 926, 2007; active = well fitted activation curve with a large enough effect in the main read-out, with a control signal flat, not every such curve was filed as active; inconclusive = small, poorly fitted or top-dose-only effect, or a change in a side signal; inactive = no such curve, though single readings can be large or run the other way; % of control where 0% means no effect;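 note: the control signal comes from parental cells without the receptor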
Target sequence (P16473 whole entry, looked up): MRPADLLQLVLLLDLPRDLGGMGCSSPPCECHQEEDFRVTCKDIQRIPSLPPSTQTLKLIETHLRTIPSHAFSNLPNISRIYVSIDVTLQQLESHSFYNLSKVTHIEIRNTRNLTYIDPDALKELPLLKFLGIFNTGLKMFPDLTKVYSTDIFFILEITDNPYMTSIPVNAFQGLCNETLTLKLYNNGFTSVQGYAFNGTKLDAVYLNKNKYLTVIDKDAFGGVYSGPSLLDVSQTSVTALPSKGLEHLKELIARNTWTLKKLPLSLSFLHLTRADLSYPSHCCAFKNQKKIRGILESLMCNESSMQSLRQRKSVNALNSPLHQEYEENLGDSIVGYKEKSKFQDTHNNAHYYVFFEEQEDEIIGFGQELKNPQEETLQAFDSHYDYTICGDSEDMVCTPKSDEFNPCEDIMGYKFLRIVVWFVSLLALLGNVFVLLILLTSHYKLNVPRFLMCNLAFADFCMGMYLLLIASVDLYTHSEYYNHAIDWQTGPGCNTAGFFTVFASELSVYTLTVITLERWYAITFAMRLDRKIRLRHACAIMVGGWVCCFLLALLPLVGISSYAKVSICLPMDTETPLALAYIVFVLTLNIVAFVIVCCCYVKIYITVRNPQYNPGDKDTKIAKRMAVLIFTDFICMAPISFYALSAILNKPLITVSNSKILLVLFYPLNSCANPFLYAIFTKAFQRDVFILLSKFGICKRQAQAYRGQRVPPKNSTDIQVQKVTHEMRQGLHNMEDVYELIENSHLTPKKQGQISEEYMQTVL
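cAMP rise detected as CNG-channel membrane depolarization by fluorescent dye (emission 590 nm), 30 min after compound, following 60 min dye loading containing 100 uM RO 20-1724 at room temperature. Cells: TSHR/CNG HEK 293, with parental CNG HEK 293 as control.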
HEK293 cAMP ctrl – qHTS Assay for Agonists of the Thyroid Stimulating Hormone Receptor: Activators of Intracellular cAMP Concentrations in Parental HEK 293; Potency, µM (doses to about 57.1 µM), for the others: at the top dose activation, most hits filed as activators; 73,000 compounds, 2.5% hits; parental HEK293 CNG cAMP sensor, membrane potential fluorescence; note: % of control where 0% means no effect; nearly all actives have a fitted effect of over 55% in size
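Counterscreen for endogenous-receptor signalling: CNG-channel HEK 293 cells report cAMP rise by membrane depolarization. After 60 min dye equilibration with 100 uM RO 20-1724, compounds incubated 30 min before bottom-read fluorescence at 590 nm.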
* hit, by the source's call; ? = inconclusive; . = no result shown; [ ] = another dose, or the depositor's remark. Unless noted, calls come from the whole dose curve; as a rule, active = well fitted activation curve with a large enough effect; inconclusive = small, poorly fitted or top-dose-only effect; inactive = no such curve, though single readings can be large or run the other way. Potency is the fitted concentration of half-maximal effect.

SMILES	Imprint erasure	TSHR ag	HEK293 cAMP ctrl
Cc1nc(SCC(=O)NCc2ccco2)c2c3c(sc2n1)CCCC3	-12%	?	13µM*
N#Cc1cccc(-c2nc(NCc3cccnc3)c3ccccc3n2)c1	4%	.	-11%
N#Cc1nc(COc2ccccc2F)oc1NCc1ccc(F)cc1	-8%	?	?
Cc1ccc(-c2nc3scc(CCNS(=O)(=O)c4c(C)noc4C)n3n2)cc1	11%[10.9 µM]	.	.
CC(=O)Nc1ccc(SCC(=O)N(CCC#N)c2ccc(C)cc2)cc1	-18%	9%	0%
CCn1c(SCC(=O)N2c3ccccc3Sc3ccccc32)nc2c1c(=O)n(C)c(=O)n2C	.	20µM*	7%
c1ccc(-c2c3ccccc3nc3[nH]c4ccccc4c23)cc1	-22%	?	10µM*
CCOC(=O)c1[nH]c(C)c(CCC(=O)N2CCN(c3ccc(OC)cc3)CC2)c1C	-9%[10.9 µM]	.	.
Sc1ccc2ccccc2c1CNCc1ccccc1	28%[10.9 µM]	-2%[11.4 µM]	6%[11.4 µM]
Cc1nn(-c2ccccc2)c(Cl)c1C1C(C#N)=C(N)OC2=C1C(=O)CCC2 (centres undefined)	-3%	11%	10%
CCCC(c1nnnn1Cc1ccco1)N1CCN(C2CCCC2)CC1 (centres undefined)	-8%	?	16µM*
Cc1cc(-n2c(C)cc(C(=O)CSc3ncnc4ccccc34)c2C)no1	-23%	?	7.9µM*
COc1ccc(CCNc2oc(Cc3cccc4ccccc34)nc2C#N)cc1OC	-15%	20µM*	23%
Cc1ccc2c(=O)cc(CSCC(=O)Nc3nnc(C)s3)[nH]c2c1	-11%[10.9 µM]	.	.
O=C(NCCc1ccc(Cl)cc1)c1ccc2c(c1)N(Cc1ccc(F)cc1Cl)C(=O)CS2	9%[10.9 µM]	.	.
CCC(CC)C(=O)Nc1cccc(-c2nc3ccccc3s2)c1	-12%[10.9 µM]	.	.
O=C1CC2CS(=O)(=O)CC2N1c1ccc(Oc2ccccc2)cc1 (centres undefined)	-19%	-4%	-1%
CCN(CC)CC[n+]1ccc2c(C)c3[nH]c4ccc(O)cc4c3c(C)c2c1	14%[10.9 µM]	19%[11.4 µM]	7%[11.4 µM]
COc1ccc(Cn2c(=O)oc3ccc(C)cc32)cc1OC	-12%	.	27%
C/C(N)=C(/C#N)C(=O)CSc1nnc(SCc2ccc(Cl)cc2)s1	-12%	?	32µM*
CCC(=O)N1c2ccccc2CC1C(=O)NCCc1ccc(OC)c(OC)c1 (centres undefined)	-11%[10.9 µM]	.	.
COc1cccc(NC(=O)CSc2nc(=O)n(Cc3ccccn3)c3c2CCC3)c1	-4%[10.9 µM]	.	.
CN1CCN(c2ncc3nc(-c4ccccc4)c(=O)n(C)c3n2)CC1	10µM*	-2%	22%
CC1CCCCN1C(=O)CSc1c2c(nc3cc(Cl)ccc13)CCCC2 (centres undefined)	-16%[10.9 µM]	.	.
O=C(CN(Cc1ccco1)C(=O)CNS(=O)(=O)c1ccc(F)cc1)NCCc1ccccc1	-4%	-1%	8%
SMILES	Imprint erasure	TSHR ag	HEK293 cAMP ctrl
Cn1c(C(=O)OC(C(=O)NC2CCCC2)c2ccncc2)cc2sccc21 (centres undefined)	-17%	?	?
O=C(c1c(Cl)nc2sccn12)N1CCN(c2cccc(Cl)c2)CC1	-15%	?	32µM*
CC1(C(=O)NCc2cc(F)cc(C(F)(F)F)c2)C=CC2(CCCCC2)N1C(=O)c1ccccc1 (centres undefined)	-18%	15%	17%
Nc1ccc2cc3ccccc3cc2c1	-11%	-10%	4%
Fc1ccccc1CSc1nnc(-c2cnccn2)n1Cc1ccco1	-4%	?	25µM*
Cc1ccc2c(Sc3ccc(Cl)cc3)c(C(=O)NCCC(C)C)[nH]c2c1	-20%[10.9 µM]	.	.
Cc1ccccc1-c1nc(CS(=O)(=O)CC(=O)NCCCc2ccccc2)c(C)o1	-3%[10.9 µM]	.	.
COc1ccc(F)cc1S(=O)(=O)Nc1ccccc1C(=O)O	.	-2%	-2%
COc1ccc(NC2=Nc3ccccc3CC2)cc1	-84%	11%	16%
COc1cc(OC)cc(C(=O)Nc2cc3c(cc2N2CCOCC2)n(C)c(=O)n3C)c1	7%[10.9 µM]	.	.
COc1ccc(F)cc1S(=O)(=O)N1CCCN(S(=O)(=O)c2cc(F)ccc2OC)CC1	-11%	.	12%
Cc1ccc(-c2csc3ncn(/N=C/N(C)C)c(=O)c23)o1	4%	1%	2%
Cc1ccccc1CS(=O)(=O)Cc1ccc(C(=O)NCCCN2CCOCC2)o1	-2%	-1%[11.4 µM]	-2%
COC(=O)[C@@]1(Cc2ccc(F)cc2)[C@H]2c3cc(C(=O)N4CCCC4)n(Cc4ccc(C)o4)c3C[C@H]2CN1C(=O)c1ccccc1	-28%	?	32µM*
CC(=O)NC(CCS(C)(=O)=O)C(=O)Nc1cccc(C)c1 (centres undefined)	-8%	?	3.2µM*
O=C(c1ccc(Br)cc1)N(Cc1ccco1)c1ccccn1	-4%[10.9 µM]	.	.
O=C(CCN1CCN(c2ccc(Cl)cc2)CC1)Nc1ccccc1F	-12%	?	25µM*
Cc1ccc(Cl)cc1N1CCN(C(=O)c2ccc3c(c2)N(Cc2ccccc2)CCS3)CC1	-20%[10.9 µM]	.	.
CC(=O)c1cccc(NC(=O)C(C)n2c(=O)cc(-c3ccccc3)c3c(C)nn(C)c32)c1 (centres undefined)	-8%[10.9 µM]	.	.
CCN(CC)S(=O)(=O)c1ccc2c(c1)N(CC(=O)N1CCN(c3cccc(OC)c3)CC1)C(=O)CO2	-17%[10.9 µM]	.	.
N#CCCn1c(=O)cnc2cnc(OCc3ccccc3)nc21	.	-5%	21%
Cc1cc(C(=O)CSc2nc3ccccc3o2)c(C)n1C1CC1	-25%	?	16µM*
c1ccc(-c2cc3c(nn2)CCc2nonc2-3)cc1	-12%	?	?
Cc1ccc(NC(=O)c2cc3c(=O)n(Cc4cccnc4)ccc3nc2C)cc1F	-7%[10.9 µM]	.	.
Cc1oc(-c2ccc(C(=O)NCCCOC(C)C)cc2)nc1CS(=O)(=O)c1ccccc1	5%[10.9 µM]	.	.
SMILES	Imprint erasure	TSHR ag	HEK293 cAMP ctrl
CCCCn1c(CN(C)Cc2ccccc2)nc2c1c(=O)n(C)c(=O)n2C	-5%	?	16µM*
COc1ccc2c(c1)C(c1cc(OC)c(OC)c(OC)c1)CC(=O)O2 (centres undefined)	3%	.	.
COc1cccc2c(=O)n(CC(=O)NC3CCCC3)ccc12	-13%	1.3µM*	1%
CCCn1c(-c2ccc(F)cc2)nc2c(NCCN(C)C)nc(C)nc21	-10%	?	?
CN(C)c1ccc(C(c2nnnn2C(C)(C)C)N2CCc3ccccc3C2)cc1 (centres undefined)	9%	?	16µM*
COc1ccccc1NC(=O)CSc1nnc(Cc2cccn2C)n1CCc1ccccc1	-12%	?	20µM*

Bioassay records (PubChem BioAssay)
